The list is not random: actives were taken first. Their share in the collection is about 5.3%.
BAZ2B block = blocks human BAZ2B; Q9UIF8; AlphaScreen BAZ2B-H3K14Ac peptide displacement; Potency, µM (top dose mostly 114 µM), for inactives: top-dose activity change, negative = inhibition, usual class: inhibitors; 360,000 tested, 4.4% active; AID 504333; further: potency means the concentration at half of the fitted maximal effect; on the % scale 0 is the no-effect control and ±100 the full control effect; nearly all actives have a fitted effect of over 60% in size
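BAZ2B (50 nM) with biotin-H3(5-23)K14Ac peptide (50 nM) in PBS pH 7.4, 0.01% Tween-20, preformed 30 min, then compound 30 min at room temperature; top concentration 110uM. AlphaScreen streptavidin donor/nickel chelate acceptor beads (10 ug/mL final), 20 min dark, signal read.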
TDP1 block = inhibitors of human tyrosyl-DNA phosphodiesterase TDP1 | Q9NUW8 | Potency, µM (titrated, usually from 130 µM), inactives show top-dose activity change, negative = inhibition, usual class: inhibitors | 350,000 tested, 0.28% active | recombinant TDP1, AlphaScreen DNA substrate cleavage; further: potency means the concentration at half of the fitted maximal effect; on the % scale 0 is the no-effect control and ±100 the full control effect; nearly all actives have a fitted effect of over 40% in size
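Steps: enzyme plus compound, 15 min RT; add biotin/phosphotyrosine-FITC oligonucleotide (15 nM final), react 5 min; add donor/acceptor beads (10 ug/ml final), 10 min; read AlphaScreen. Tdp1 at 1 nM final.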
JMJD2A Tudor = blocks the human JMJD2A Tudor domain; O75164; Potency, µM (titrated, usually from 114 µM), without a hit: top-dose activity change, negative = inhibition, usual class: inhibitors; AlphaScreen JMJD2A-Tudor / H3K4me3 peptide binding; AID 504339; 390,000 tested, 4.4% active; further: potency means the concentration at half of the fitted maximal effect; on the % scale 0 is the no-effect control and ±100 the full control effect; nearly all actives have a fitted effect of over 50% in size
Six1-Eya2 inh = blocks human Six1 binding to Eya2. Q15475+O00167. AlphaScreen GST-Six1/His-Eya2 binding, biochemical; active compounds read low. activity change, % (no concentration beside the values). 360,000 tested, 0.56% active. AID 651725; in the data active means activity change below about -65%; inconclusive means mostly about -30% to -63%; further: on the % scale 0 is the no-effect control and ±100 the full control effect
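Compounds are tested against tagged Six1 and Eya2 proteins bridged by glutathione donor and nickel acceptor beads; after a one-hour incubation at 37 °C without light, AlphaScreen emission is recorded.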
CtBP-E1A blk = CtBP/E1A binding inhibition. activity change, % (concentration not given with the values). 340,000 tested, 0.49% active. AlphaScreen GST-E1A/His-CtBP binding, 1536-well; active compounds read low; in the data active means activity change below about -65%; inconclusive means mostly about -30% to -63%; further: on the % scale 0 is the no-effect control and ±100 the full control effect
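GST-E1A and His-tagged CtBP (125 nM each as 5X stock) were preincubated with pin-transferred compound for 2 h at 37 °C in the dark, then glutathione donor and nickel acceptor beads were added for 1 h before AlphaScreen reading.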
HP1b binding inh = blocks HP1-beta chromodomain binding to methylated histone tails; P83916; AlphaScreen HP1-beta / biotin-H3K9me3 peptide binding; Potency, µM (titrated, usually from 114 µM), for the others: top-dose activity change, negative = inhibition, hits mostly inhibitors; 390,000 tested, 0.56% active; further: potency means the concentration at half of the fitted maximal effect; nearly all actives have a fitted effect of over 70% in size
Target sequence (P83916 whole entry, looked up): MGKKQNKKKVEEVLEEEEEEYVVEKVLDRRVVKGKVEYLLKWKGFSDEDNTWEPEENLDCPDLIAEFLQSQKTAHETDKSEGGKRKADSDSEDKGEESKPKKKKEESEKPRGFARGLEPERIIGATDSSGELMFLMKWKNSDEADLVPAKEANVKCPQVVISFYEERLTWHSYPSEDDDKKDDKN
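HP1-beta protein (50 nM final) preincubated 30 min at room temperature with biotinylated H3(1-18)K9me3 peptide (50 nM) in PBS pH 7.4, 0.01% Tween-20, then compound added for 30 min. AlphaScreen streptavidin donor/nickel chelate acceptor beads (10 ug/mL final), 30 min dark, luminescence read.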
Starred values were filed as active, the others as inactive; ? = inconclusive; . = not tested or not shown; ! = a repeat was not active; [ ] = another dose, or the depositor's remark. Unless noted, the call rests on the fitted dose curve; in most records, active means well fitted inhibition curve with a large enough effect; inconclusive means small, poorly fitted or top-dose-only effect; inactive means no such curve, though single readings can be large or run the other way.

SMILES	BAZ2B block	TDP1 block	JMJD2A Tudor	Six1-Eya2 inh	CtBP-E1A blk	HP1b binding inh
COc1ccc(C(=O)Nc2nc3c(s2)Cc2c(Br)ccc(OC)c2-3)cc1OC	-4%	3%	-26%	.	.	8%
CC(C)(C)NC(=O)CN(Cc1ccc2c(c1)OCO2)C(=O)CNS(=O)(=O)c1ccccc1	0%	10%	79µM*	20	-9	6%
Cc1ccc(NC(=S)c2nc3ccccc3s2)cc1	8.9µM*	12%	?	-6	?	?
Cc1nc(-c2cccc(S(=O)(=O)N3CCC(C(=O)NCc4ccccc4)CC3)c2)no1	-2%	0%	-18%	.	.	33%
O=C(c1ccccc1-n1cccn1)N1CCc2c([nH]c3ccccc23)C1c1ccccn1 (stereo not drawn)	?	.	?	-9	-13	-23%
Cc1c(NC(=O)c2cc(-c3ccc(F)cc3)on2)c(=O)n(-c2ccccc2)n1C	1%	4%	79µM*!	5	10	4%
COc1ccc(CNC2CCCCC2C)c(OC)c1 (stereo not drawn)	56µM*	0%	2µM*	0	-1	?
COc1cc(CNCCN2CCOCC2)ccc1OCc1c(Cl)cccc1Cl	-10%	.	.	.	.	.
COc1ccc(CCC(C(O)C(F)(F)F)S(=O)c2ccccc2)cc1 (stereo not drawn)	8%	10%	40µM*	-1	11	5%
COc1ccccc1CNC(=O)c1cc2c(=O)n(Cc3cccs3)ccc2nc1C	-2%	5%	-15%	.	.	52%
CN(C)c1ccc(C=c2c3cc(O)ccc3n3c2cc(-c2ccccc2)[n+]3C)cc1	.	.	25µM*	-74*	12	50µM*
Nc1nc(NCc2ccco2)nc(NC2CCCCC2)c1[N+](=O)[O-]	2%	5%	-3%	-10	-22	0%
Cc1cn2c(=O)cc(COC(=O)COc3ccc(F)cc3)nc2s1	-13%	7%	-20%	.	.	19%
Cc1cc(O)c(C(C)C)cc1N=Cc1ccc([N+](=O)[O-])cc1	.	.	45µM*	-16	1	50µM*
Fc1ccc(-c2n[nH]c(=S)n2-c2ccc3c(c2)OCCO3)cc1	-23%	3%	2.8µM*	-5	.	?
COc1ccc(C(=O)/C=C/c2ccc(O)cc2)cc1	-26%	6%	-31%	4	4	9%
Cn1cnc(C(=O)N2CCc3ccccc3C2)c1C(=O)N1CCc2ccccc2C1	.	.	16µM*	-2	0	?
CCOC(=O)N1CCN(C(=O)C2CCN(Cc3cccc(OCc4ccccc4)c3)CC2)CC1	?	5%	2.2µM*	5	11	?
CO[C@@H]1COC(=O)[C@H](C)NC(=O)C/C=C\[C@@H](C)[C@H](OC)COC(=O)[C@H](C)NC(=O)C/C=C\[C@H]1C	.	6%[21 µM]	.	.	.	.
COc1ccccc1Cn1c(CNS(=O)(=O)c2ccc(Cl)s2)nc2cccnc21	4%	8%	-14%	.	.	16%[57 µM]
CC1CN(C(=O)N2c3ccccc3Sc3ccccc32)CC(C)O1 (stereo not drawn)	89µM*	-3%	-13%	2	-2	16%
O=C(Nc1ccccc1C(=O)NC(Cc1c[nH]c2ccccc12)C(=O)O)c1ccco1 (stereo not drawn)	10%	1%	-13%	19	0	32%
CCCCCCCCCCCCCCCCCCNc1ccn(C2OC(COP(=O)(O)OCC3OC(n4cc(F)c(=O)[nH]c4=O)CC3O)C(O)C2O)c(=O)n1 (stereo not drawn)	.	.	56µM*	?	3	-15%
CCCCOc1ccc(C(=O)NCC(=O)NC2CCN(Cc3ccccc3)CC2)cc1	-17%	3%	-28%	3	-7	-4%
Oc1ccc(/C=N/N2CCN(C3c4ccccc4-c4ccccc43)CC2)cc1	-15%	8%	-19%	?	-16	12%
SMILES	BAZ2B block	TDP1 block	JMJD2A Tudor	Six1-Eya2 inh	CtBP-E1A blk	HP1b binding inh
COc1cccc(N2CCN(C(=O)c3cc(-c4ccc(F)cc4)[nH]c3C)CC2)c1	-36%	.	?	-22	-1	?
O=C(NCCS(=O)(=O)NCc1ccccn1)c1ccccc1	4%	.	2.8µM*	5	4	-2%
CCN(CC)C(=O)C1CCCN(Cc2sccc2C)C1 (stereo not drawn)	28µM*	-2%	3.5µM*	4	4	?
Cc1ccc(-n2nc3c(=O)n(CC(=O)NCCc4ccccc4C)nc(C)c3c2C)cc1	-21%	0%	-11%	3	-5	42%
Cc1cc(NS(=O)(=O)c2ccc(NC(=O)c3cc4c(=O)n5ccccc5nc4s3)cc2)nc(C)n1	-23%	40µM*	-12%	-22	.	48%
CCOc1ccc(C(=O)Nc2ccc(-c3cc4ccccc4oc3=O)cc2)cc1Br	6%	2%[12.3 µM]	-8%	.	.	20%
Cc1ccccc1C(=O)Nc1cc2c(cc1N1CCCCC1)n(C)c(=O)n2C	25µM*	2%	?	.	.	-28%
CC(NCCCOc1cccc2ccccc12)c1ccccc1 (stereo not drawn)	?	.	22µM*	-4	.	?
COc1ccc(N2CCN(CC(O)COc3ccc(C)c(C)c3)CC2)cc1 (stereo not drawn)	45µM*	-3%	56µM*	?	-28	?
Cc1cc(C(=O)CSc2ncccn2)c(C)n1Cc1ccco1	8%	2%	-11%	3	1	48%
COc1ccc(NC(=O)CSc2nccn2-c2ccccc2)c(OC)c1	?	8%	-33%	-16	-3	-22%
CNC(=O)Cn1cc(S(=O)(=O)Cc2ccccc2F)c2ccccc21	-10%	6%	-15%	.	.	-16%
Cc1cc(C)c2c(n1)nn1c(C)c(CCC(=O)Nc3cccc(C)c3C)c(C)nc21	3%	-3%	-5%	.	.	37%
Nc1nc(N)c2sc3nc4c(cc3c2n1)CCC4	-1%	-3%	-19%	-76*	-84*	18%

From PubChem BioAssay
